SMILES strings stand for the structures. Inconclusive results are not listed. The source made the active and inactive calls. The calls were made as follows: active = hit-call score of the fitted dose curve at least 0.9, where 1 is the maximum; inconclusive = response in the unintended direction; inactive = score below 0.9.

Chain of rat Vasoactive Intestinal Peptide Receptor (VIP), Non-selective Binding, Vipr1 (gene 24875) (P30083 whole entry, looked up): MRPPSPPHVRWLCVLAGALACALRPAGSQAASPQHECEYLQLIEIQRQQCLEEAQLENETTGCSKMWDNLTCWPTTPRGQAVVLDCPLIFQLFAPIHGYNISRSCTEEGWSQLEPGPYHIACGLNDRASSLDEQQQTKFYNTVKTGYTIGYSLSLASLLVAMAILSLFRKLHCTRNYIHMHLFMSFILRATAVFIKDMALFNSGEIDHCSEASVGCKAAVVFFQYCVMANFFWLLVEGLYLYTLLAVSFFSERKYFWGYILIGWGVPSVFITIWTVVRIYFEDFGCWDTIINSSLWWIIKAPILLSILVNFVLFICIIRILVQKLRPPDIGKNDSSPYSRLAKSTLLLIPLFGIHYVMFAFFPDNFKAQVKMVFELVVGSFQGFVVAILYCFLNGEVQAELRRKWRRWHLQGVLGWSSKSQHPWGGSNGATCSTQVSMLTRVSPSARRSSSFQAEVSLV

This test has as its target rat Vasoactive Intestinal Peptide Receptor (VIP), Non-selective Binding, Vipr1 (gene 24875) (UniProt P30083). Kind of test: NVS_GPCR_rVIP_NonSelective: NovaScreen (NVS) G Protein-Coupled Receptor Assay for rat Vasoactive Intestinal Peptide Receptor (VIP), Non-selective Binding. The method, then: NVS_GPCR_rVIP_NonSelective is a biochemical, single-readout assay that uses extracted gene-proteins from Rat forebrain membranes in a tissue-based cell-free assay. Measurements were taken 1 hour after chemical dosing in a 96-well plate.NVS_GPCR_rVIP_NonSelective is one of one assay component(s) measured or calculated from the NVS_GPCR_rVIP_NonSelective assay. It is designed to make measurements of radioligand binding, a form of binding reporter, as detected with scintillation counting signals by Filter-based radiodetection technology.Data from the assay component NVS_GPCR_rVIP_NonSelective was analyzed into 1 assay endpoint. This assay endpoint, NVS_GPCR_rVIP_NonSelective, was analyzed in the positive analysis fitting direction relative to DMSO as the negative control and baseline of activity. Using a type of binding reporter, loss-of-signal activity can be used to understand changes in the binding as they relate to the gene Vipr1. Furthermore, this assay endpoint can be referred to as a primary readout, because the performed assay has only produced 1 assay endpoint. To generalize the intended target to other relatable targets, this assay endpoint is annotated to the gpcr intended target family, where the subfamily is secretin receptor.
Binding assays used specific radioligands (tritiated, iodinated) with non-radioactive competitive displacement ligands in agonist or antagonist protocols (as indicated) and various reference compounds and inhibitors to titrate specific binding to receptors and transporters. Most enzyme assays (CYPs, kinases, phosphatases, proteases, HDACs) used recombinant protein and specific substrates (fluorescence mostly, some colorimetric and radioactive) and inhibitors, followed by a biochemical separation of substrate and product. All assays for the biochemical HTS were initially run in duplicate at a single concentration (10 uM for CYP450 assays and 25 uM for all others). Assay-chemical combinations meeting a pre-defined threshold (e.g., 30% inhibition and other criteria defined below) were then run in singleton concentration-response format with maximum concentration of 20 uM for CYPs and 50 uM for all others. Each assay was run with positive and negative controls, and concurrent controls on every plate. The follow-up (secondary) screen tested active chemical-pairs in concentration series, as well as a few additional assays not tested in the primary screen, some selected negative inactives, and several cases re-run in the concentration series for confirmatory purposes.
As to `CCC[CH2][Sn]([Cl])([CH2]CCC)[CH2]CCC`, the AC50 is 7.97 µM (active).
Consider `COP(=S)(OC)Oc1nc(Cl)c(Cl)cc1Cl`, for which the result was inactive.
With `CC(=O)[O][Hg][c]1ccccc1`, the call was inactive.
Still for that read-out and setting: the result for `Cc1ccc(-c2c(Cl)nc(C#N)n2S(=O)(=O)N(C)C)cc1` reads “inactive”; that for `Oc1ccccc1-c1ccccc1`, “inactive”; that for `CC[C@H](C)[C@H]1O[C@]2(C=C[C@@H]1C)C[C@@H]1C[C@@H](C/C=C(\C)[C@@H](O[C@H]3C[C@H](OC)[C@@H](O[C@H]4C[C@H](OC)[C@@H](NC)[C@H](C)O4)[C@H](C)O3)[C@@H](C)/C=C/C=C3\CO[C@@H]4[C@H](O)C(C)=C[C@@H](C(=O)O1)[C@]34O)O2`, “inactive”.
Turning to `C=C(C)C(=O)[O][Sn]([CH2]CCC)([CH2]CCC)[CH2]CCC`, the AC50 was 14.9 µM (active).
With `CC(C)N1C(=O)N(c2ccccc2)CSC1=NC(C)(C)C`, the compound was classed as inactive.
Still for that read-out and setting: the result for `Nc1c(Cl)c(F)nc(OCC(=O)O)c1Cl` reads “inactive”; that for `CCOP(=O)(OCC)Oc1nc(Cl)c(Cl)cc1Cl`, “inactive”.

In general, AC50 refers to the midpoint of the concentration-response curve, whichever way the signal moves.

(Values after PubChem BioAssay AID2283312 (EPA ToxCast).)
